According to PubChem BioAssay:

Assay: P. aeruginosa biofilm formation inhibitors, primary screen, PAO1 strain, BacTiter-Glo luminescence, LB-PBS (AID 1144)
Conditions: 12 h, higher = more signal; call rule not given here

z-score, inactive:
COCCOC(=O)N1C(=O)[C@@]2(c3ccccc31)[C@H](c1ccc(OCCO)cc1)N1[C@H](c3ccccc3)[C@H](c3ccccc3)OC(=O)[C@H]1[C@@H]2C(=O)N1CCCCCCC1 -0.302, CCCCCN1CC=CC23O[C@@H]4/C=C\CCC(C)OC(=O)C4[C@H]2C(=O)N(CCCCCCO)[C@@H]3C1=O (stereo not given in full) -0.943, COCCOC(=O)N1C(=O)[C@@]2(c3ccccc31)[C@H](c1ccccc1OCCO)N1[C@H](c3ccccc3)[C@H](c3ccccc3)OC(=O)[C@H]1[C@@H]2C(=O)N1CCCCCCC1 -0.41, C=C[C@@H](OC)[C@H](OC(=O)Nc1ccc(SC)cc1)c1ccc(OCCO)cc1 -0.918, COC(=O)[C@@]1(Cc2ccc(F)cc2)[C@H]2c3cc(C(=O)N(C)C)n(Cc4c(CO)[nH]cc(C)c4=O)c3C[C@H]2CN1C(=O)c1ccccc1 -0.00694, Cc1ccccc1C(O)C1C=CC2C(=O)N(c3ccccc3)C(=O)C2N1Nc1ccc([N+](=O)[O-])cc1 (stereo not given) -0.35, COc1cc(NN2C(C(O)c3cc(OC)c(OC)c(OC)c3)C=CC3C(=O)N(c4ccccc4)C(=O)C32)cc(OC)c1OC (stereo not given) -0.24, C=CCC(OC(C)=O)[C@@H]1[C@@H](N(Cc2cccc3ccccc23)C(=O)c2cccc3ccccc23)c2cc(OCCCO)ccc2N1C(=O)c1ccc2ccccc2c1 (stereo not given in full) 0.311, COC(=O)[C@@]1(Cc2ccccc2)[C@H]2c3cc(C(=O)N4CCCC4)n(CCSCCO)c3C[C@H]2CN1C(=O)c1ccccc1 0.019, Cc1cccc([C@H]2C[C@H]3C(I)=C[C@@H]2C(=O)[C@]32CO2)c1 -0.209, O=C1C2C=CC(C(O)C=Cc3ccc([N+](=O)[O-])cc3)N(Nc3ccccc3)C2C(=O)N1c1ccccc1 (stereo not given) -0.633, CC(=O)NCCCC[C@@H]1NC(=O)[C@H]2C[C@@H](C(=O)NCCCCCNC(=O)CS)[C@@H](c3cccc(OCCO)c3)N2C1=O -0.93, C=C[C@H](C)[C@H](OC(=O)Nc1ccc(OC)cc1)c1ccc(OCCO)cc1 0.133, CCOC(=O)C[C@H]1[C@H](OC(=O)c2ccc(C(=O)c3ccccc3)cc2)[C@@H](NC(=O)CC(C)C)c2cc(OCCCO)ccc2N1C(=O)Cc1ccc(OC)cc1 -0.356, Cc1ccccc1C(O)C1C=CC2C(=O)NC(=O)C2N1Nc1ccc(Cl)cc1Cl (stereo not given) -0.274, COc1cc2c(cc1O)C(c1ccc(CN3CCCC3)cc1)N(C)CC2 (stereo not given) 0.374, COc1ccc([Si](C)(C)[C@@H]2[C@@H](CCn3cc([C@H](O)c4ccccc4)nn3)O[C@]3(C(=O)N(Cc4cccc(N5C(=O)c6cccc7cccc5c67)c4)c4ccccc43)[C@H]2C)cc1 0.692, CC(C)(C)OC(=O)CC[C@]1(C(=O)N2CCCCC2)COC(c2ccc(OCCCO)cc2)=N1 -0.984, COCCOC(=O)N1C(=O)[C@@]2(c3cc(C#CC4=CCCCC4)ccc31)[C@H](c1ccc(O)cc1)N1[C@H](c3ccccc3)[C@H](c3ccccc3)OC(=O)[C@H]1[C@@H]2C(=O)NC[C@H](O)c1ccccc1 -0.354, CN(C)CCCCCCNC(=O)[C@@H]1C[C@@H]2C(=O)N[C@@H](CCCCN)C(=O)N2[C@@H]1c1ccc(O)cc1 -1.3, Cc1ccc(N2C(=O)c3ccccc3[C@](C)(C(=O)NCc3ccccc3)[C@@H]2c2ccc(CO)cc2)nc1 0.493, C=C[C@@H](C)[C@@H](OC(=O)Nc1ccc(SC)cc1)c1ccc(OCCO)cc1 -0.882, C=C(/C(=C/C[C@@H](OC(=O)c1ccncc1)c1cccc(OCCO)c1)c1cnc2ccccc2c1)C(C)C -0.454, O=c1cccc(-c2ccco2)o1 0.329, O=C1C2C=CC(C(O)c3cc(C(F)(F)F)cc(C(F)(F)F)c3)N(Nc3ccccc3F)C2C(=O)N1c1ccccc1 (stereo not given) -0.476, O=C(N1CCOCC1)[C@@]1(CCS(=O)(=O)c2ccccc2)N=C(c2ccc(OCCCO)cc2)O[C@H]1c1ccccc1 0.201, COCCCNC(=O)[C@@]1(Sc2ccc(C)cc2)CC(=O)N(C(C)C)[C@@H]1c1ccc(CO)cc1I -0.96, C=C(C)[C@@H]1CC=C(C(O)C2C=CC3C(=O)N(c4ccccc4)C(=O)C3N2Nc2ccc(C#N)cc2)CC1 (stereo not given in full) -1.68, C=C(COC)/C(=C/C[C@@H](OC(=O)c1ccncc1)c1ccccc1OCCO)c1cc(C(=O)OC)ccc1OC 0.454, CC(C)C[C@@H]1NC(=O)[C@@H]2C[C@H](C(=O)NCCCCCC[N+](C)(C)C)[C@H](c3cccc(OCCO)c3)N2C1=O -0.226, O=C1C2C=CC(C(O)c3ccco3)N(Nc3ccccc3)C2C(=O)N1c1ccccc1 (stereo not given) -0.497, CCOC(=O)C[C@H]1[C@H](OC(=O)c2ccc(-c3ccccc3)cc2)[C@@H](NC(=O)Cc2ccc(OC)cc2)c2cc(OCCCO)ccc2N1C(=O)Cc1ccc(OC)cc1 0.00724, CCOC(=O)C1=CC[C@@H](c2ccccc2)N(S(=O)(=O)c2ccc(C)cc2)[C@H]1c1cccc(OC)c1 0.966, CN1C=C(C(=O)OCCS(C)(=O)=O)C(C(=O)OCCS(C)(=O)=O)=CC(c2ccc(CO)cc2)=CC1c1cccs1 (stereo not given) 0.637, COC(=O)C(CC#Cc1ccc2c(c1)[C@]1(C(=O)N2)[C@H](c2ccc(OCCO)cc2)N2[C@H](c3ccccc3)[C@H](c3ccccc3)OC(=O)[C@H]2[C@@H]1C(=O)N1CCN(c2ncccn2)CC1)C(=O)OC -0.961
